Screening results as filed in PubChem BioAssay.
A selection: hits, their analogues and other compounds. The true share with any hit is near 1.2%.
TRPV1 agonist: human TRPV1 agonism. TRPV1-expressing cells, Fluo-8 calcium influx, agonist mode. activation, % at 8.33 µM. 320,000 compounds, 0.19% hits. AID 540275; in the data active = activation above about 80%; inconclusive = between about 30% and that limit; note: 0% is about no effect
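Fluo-8 calcium influx in TRPV1-expressing cells, kinetic read (ex 480/em 520 nm). Compound added and read 3 min for agonist activity, followed by capsaicin at EC20 final and 2 min further read for enhancement.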
TRPV1 potentiator: enhances activation of the human vanilloid receptor TRPV1; Q8NER1; TRPV1-expressing cells, Fluo-8 calcium influx, capsaicin EC20 potentiation; potentiation, % at 8.33 µM; 320,000 compounds, 0.02% hits; AID 540277; in the data active = potentiation above about 80%; inconclusive = between about 30% and that limit; note: 0% is about no effect
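Cells expressing TRPV1 were dye-loaded with Fluo-8 and read kinetically: 10 s baseline, 3 min after compound (agonist portion), then 2 min after EC20 capsaicin (allosteric enhancer portion). Calcium-bound dye fluorescence at 480/520 nm.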
KCNH2 WT inh: inhibitors of human wildtype KCNH2 potassium channel | activity change, % at 1.84 µM | U2OS, BacMam KCNH2, thallium flux FluxOr; active compounds read low | Q12809 | 340,000 compounds, 0.37% hits;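 active = maximum activity change below -70%; inconclusive = maximum activity change between -70% and -50%; inactive = maximum activity change above -50%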; note: % is set by controls: 0 for no effect and ±100 for the full control effect
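U2OS cells transduced with wild-type KCNH2 virus are loaded with FluxOr dye for 45 min, and thallium flux is measured in kinetic reads before and after stimulation buffer. Rate constants are normalized to DMSO controls.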
KCNH2 3.1 inh: inhibitors of human KCNH2 3.1 potassium channel isoform. U2OS KCNH2 3.1, thallium flux FluxOr; active compounds read low. activity change, % (tested at about 1.8 µM). 340,000 compounds, 0.95% hits;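 active = maximum activity change below -70%; inconclusive = maximum activity change from -70% to -50%; inactive = maximum activity change above -50%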;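 note: thallium influx rate constant from kinetic fluorescence after stimulation buffer; % is set by controls: 0 for no effect and ±100 for the full control effect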
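Virally transduced U2OS (3.1 isoform, 4 h infection in dark at RT) → overnight 37 C → FluxOr + Red40 in HBSS/HEPES, 45 min → stimulation buffer, 2 min kinetic read → rate constant vs DMSO controls.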
Starred values were filed as active, the others as inactive; ? = inconclusive; . = no result shown.

SMILES	TRPV1 agonist	TRPV1 potentiator	KCNH2 WT inh	KCNH2 3.1 inh
O=C(CCSc1ccc(Cl)cc1)NCc1ccncc1	86*	-24	2	-5
COc1ccc(C=C(NC(=O)c2ccccc2)C(=O)O)cc1OC	.	.	23	-17
COC(=O)[C@H](Cc1ccccc1)NC(=O)N1CCCCCC1	-2	-1	.	-1
O=C(c1cccs1)N1C[C@H](n2cc(C3CC3)nn2)[C@@H](O)C[C@@H]1c1ccc(Cl)cc1	.	.	-30	24
Cc1cc(C=C2C(=O)c3ccccc3C2=O)c(C)n1-c1ccccc1	21	5	13	-1
O=C(NCC(=O)N(c1ccc(F)cc1)C(C(=O)NC1CCCCC1)c1ccncc1)c1ccco1 (stereo unspecified)	-3	2	4	7
Cc1ccc(C(=O)N2CCN(c3ccc(NC(=O)COc4ccccc4C)cc3)CC2)cc1	-5	4	-134*	-95*
COc1cccc(NC(=O)c2ccccc2N2C(=O)C3C4C=CC(C4)C3C2=O)c1 (stereo unspecified)	-6	-1	-11	12
COc1ccc(/C=C/C(=O)Nc2ccc(OC)cc2[N+](=O)[O-])cc1	12	-6	-5	-85*
CCN1CCN(S(=O)(=O)c2ccc(OC)c(Br)c2)CC1	10	2	-89*	0
CN(C)c1ccc(/C=C/C(=O)c2ccc(O)cc2)cc1	.	.	?	-30
Cc1cc(C)c(-c2csc(NC(=O)/C=C/c3cccs3)n2)c(C)c1	1	-1	-4	-78*
Cc1ccc(NC2=C(Cl)C(=O)N(C3CCCCC3)C2=O)cc1	6	-15	5	-10
CCOC(=O)c1c(N)c2cc([N+](=O)[O-])ccc2n1C	0	0	-7	-97*
CC1CC(C)(C)CC2(C1)NC(=O)N(CC(=O)N1CCN(S(=O)(=O)c3cccs3)CC1)C2=O (stereo unspecified)	2	-2	8	7
O=C(CNC(=O)c1sc2ccccc2c1Cl)Nc1ccccc1F	9	25	6	8
CCOC(=O)C1CCCN(Cc2nc(N)nc(Nc3ccc(Cl)cc3)n2)C1 (stereo unspecified)	11	-7	-9	?
CN(CC(=O)Nc1ccc(SC(F)F)cc1)C1CCCCC1	?	-12	-37	-94*
Cc1cccn2c(NCc3ccc4c(c3)OCO4)c(-c3ccc(O)cc3)nc12	17	-16	8	-94*
COc1ccc(C(=O)Nc2ccc(C3=NNC(=O)CC3C)cc2NC(=O)c2ccc(OC)cc2)cc1 (stereo unspecified)	84*	-3	-5	-2
CCCSc1ccc(-c2nn(-c3ccccc3)cc2/C=C(/C#N)C(=O)N2CCOCC2)cc1	101*	22	-3	-9
COc1ccc(CN2CCCC(C(=O)N(C)Cc3ccccc3)C2)cc1OC (stereo unspecified)	-1	2	-9	-75*
CCCCN(c1ccccc1)S(=O)(=O)c1cccc(C(=O)Nc2c(C)n(C)n(-c3ccccc3)c2=O)c1	.	.	2	-25
Cc1ccc(OCCCC(=O)Nc2cc(S(=O)(=O)N3CCOCC3)ccc2N2CCOCC2)cc1	0	4	2	8
O=C(O)CCC(=O)N1CCc2c([nH]c3ccccc23)C1C(F)(F)F (stereo unspecified)	3	-2	-2	-85*
SMILES	TRPV1 agonist	TRPV1 potentiator	KCNH2 WT inh	KCNH2 3.1 inh
O=C(O)c1ccccc1C(=O)N1CCN(S(=O)(=O)c2cccc(C(F)(F)F)c2)CC1	.	.	2	17
COc1ccc(CN2C(=O)C(CC(=O)NC3CCCC3)CC(C(=O)N(C)C)=C2C)cc1 (stereo unspecified)	.	.	-11	13
C=C1C=C(C(F)F)n2ncc(C(=O)Nc3ccc(C(C)CC)cc3)c2N1 (stereo unspecified)	1	-1	.	.
O=c1[nH]c(CN2CCN(C/C=C/c3ccccc3)CC2)nc2cc(Cl)ccc12	0	-5	-110*	-99*
O=C(Nc1ccc(Cl)cc1)c1ccc(Br)cc1F	83*	-6	-5	6
COc1ccc(/C=C2\Sc3ccc(C(=O)NC4CC4)cc3N(C)C2=O)cc1OC	4	11	0	-3
CN1C(=O)c2cccc3c(Cl)ccc(c23)C1=O	2	-1	-13	6
CCc1ccccc1NC(=O)CN1CCN(CC(=O)NCc2ccc(Cl)cc2)CC1	-1	-1	6	-15
